ChEMBL document CHEMBL2218924, “A broad activity screen in support of a chemogenomic map for kinase signalling research and drug discovery” (Biochem J, 2013)

Experiments:
[1] = target: Death-associated protein kinase 1 (Homo sapiens) (UniProt P53355); conditions: at 10 µM
[2] = target: Death-associated protein kinase 2 (Homo sapiens) (UniProt Q9UIK4); conditions: at 1 µM
[3] = target: Death-associated protein kinase 2 (Homo sapiens) (UniProt Q9UIK4); conditions: at 10 µM
[4] = target: T1, Serine/threonine-protein kinase DCLK2 (Homo sapiens) (UniProt Q8N568); conditions: at 1 µM
T1 sequence (whole entry): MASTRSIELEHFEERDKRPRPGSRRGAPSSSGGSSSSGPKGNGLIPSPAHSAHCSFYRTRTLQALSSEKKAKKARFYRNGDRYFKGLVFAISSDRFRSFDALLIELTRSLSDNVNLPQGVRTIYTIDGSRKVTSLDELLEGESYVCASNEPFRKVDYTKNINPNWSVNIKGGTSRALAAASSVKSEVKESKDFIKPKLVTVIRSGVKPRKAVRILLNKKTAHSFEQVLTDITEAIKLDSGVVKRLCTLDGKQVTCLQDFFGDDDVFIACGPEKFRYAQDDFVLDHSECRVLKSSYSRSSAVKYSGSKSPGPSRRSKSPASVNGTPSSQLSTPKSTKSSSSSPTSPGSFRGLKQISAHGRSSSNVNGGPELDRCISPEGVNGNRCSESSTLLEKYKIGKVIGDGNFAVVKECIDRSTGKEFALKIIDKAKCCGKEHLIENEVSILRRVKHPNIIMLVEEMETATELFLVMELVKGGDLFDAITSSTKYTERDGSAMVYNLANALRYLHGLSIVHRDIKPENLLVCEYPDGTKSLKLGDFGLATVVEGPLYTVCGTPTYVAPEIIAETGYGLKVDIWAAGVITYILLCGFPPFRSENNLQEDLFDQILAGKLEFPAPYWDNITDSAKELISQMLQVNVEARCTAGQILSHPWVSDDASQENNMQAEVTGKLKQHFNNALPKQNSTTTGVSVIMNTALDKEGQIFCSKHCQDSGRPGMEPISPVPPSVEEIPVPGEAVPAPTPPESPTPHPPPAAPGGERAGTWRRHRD

[5] = target: T1, Serine/threonine-protein kinase DCLK2 (Homo sapiens); conditions: at 10 µM
[6] = target: T2, Discoidin domain-containing receptor 2 (Homo sapiens) (UniProt Q16832); conditions: at 10 µM
T2 sequence (whole entry): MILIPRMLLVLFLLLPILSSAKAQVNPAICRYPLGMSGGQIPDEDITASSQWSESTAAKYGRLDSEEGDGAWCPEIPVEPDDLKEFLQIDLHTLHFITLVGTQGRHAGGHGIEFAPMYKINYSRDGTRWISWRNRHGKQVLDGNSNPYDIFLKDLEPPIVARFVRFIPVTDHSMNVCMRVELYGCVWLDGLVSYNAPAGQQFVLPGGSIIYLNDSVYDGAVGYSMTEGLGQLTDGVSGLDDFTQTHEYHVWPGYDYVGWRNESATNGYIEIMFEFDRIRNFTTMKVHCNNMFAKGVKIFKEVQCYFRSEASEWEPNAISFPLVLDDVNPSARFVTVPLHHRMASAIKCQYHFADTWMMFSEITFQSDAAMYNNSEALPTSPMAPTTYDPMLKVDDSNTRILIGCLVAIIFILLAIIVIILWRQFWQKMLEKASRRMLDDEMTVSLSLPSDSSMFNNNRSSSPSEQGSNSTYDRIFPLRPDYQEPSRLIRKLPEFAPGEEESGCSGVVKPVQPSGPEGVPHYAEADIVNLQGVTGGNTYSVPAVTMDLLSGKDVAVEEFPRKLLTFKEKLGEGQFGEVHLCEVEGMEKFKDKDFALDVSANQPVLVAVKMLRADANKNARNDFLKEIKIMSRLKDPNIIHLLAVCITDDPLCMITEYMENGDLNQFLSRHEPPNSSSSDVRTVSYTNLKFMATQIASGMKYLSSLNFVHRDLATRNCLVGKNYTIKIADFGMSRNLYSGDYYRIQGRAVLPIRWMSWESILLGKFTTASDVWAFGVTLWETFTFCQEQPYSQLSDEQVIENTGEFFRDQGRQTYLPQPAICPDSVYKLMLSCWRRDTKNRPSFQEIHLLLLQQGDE

[7] = target: T3, Myotonin-protein kinase (Homo sapiens) (UniProt Q09013); conditions: at 1 µM
T3 sequence (whole entry): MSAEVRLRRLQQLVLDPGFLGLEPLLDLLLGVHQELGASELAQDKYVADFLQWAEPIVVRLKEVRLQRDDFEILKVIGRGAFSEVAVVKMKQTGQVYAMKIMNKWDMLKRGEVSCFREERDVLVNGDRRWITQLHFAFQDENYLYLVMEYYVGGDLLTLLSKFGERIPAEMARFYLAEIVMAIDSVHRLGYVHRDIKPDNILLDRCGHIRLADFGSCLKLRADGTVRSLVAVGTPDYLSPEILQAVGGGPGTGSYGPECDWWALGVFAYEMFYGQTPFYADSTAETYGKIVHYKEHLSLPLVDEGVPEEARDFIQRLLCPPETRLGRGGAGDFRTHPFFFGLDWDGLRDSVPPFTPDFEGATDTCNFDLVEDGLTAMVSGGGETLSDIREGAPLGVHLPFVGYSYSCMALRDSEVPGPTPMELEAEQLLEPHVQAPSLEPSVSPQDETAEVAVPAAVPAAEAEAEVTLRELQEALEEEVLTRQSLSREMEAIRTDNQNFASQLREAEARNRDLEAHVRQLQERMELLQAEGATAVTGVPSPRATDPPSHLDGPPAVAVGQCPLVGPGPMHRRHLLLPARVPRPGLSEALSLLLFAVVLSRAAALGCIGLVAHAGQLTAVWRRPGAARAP

[8] = target: T3, Myotonin-protein kinase (Homo sapiens); conditions: at 10 µM
[9] = target: T4, Serine/threonine-protein kinase 17A (Homo sapiens) (UniProt Q9UEE5); conditions: at 1 µM
T4 sequence (whole entry): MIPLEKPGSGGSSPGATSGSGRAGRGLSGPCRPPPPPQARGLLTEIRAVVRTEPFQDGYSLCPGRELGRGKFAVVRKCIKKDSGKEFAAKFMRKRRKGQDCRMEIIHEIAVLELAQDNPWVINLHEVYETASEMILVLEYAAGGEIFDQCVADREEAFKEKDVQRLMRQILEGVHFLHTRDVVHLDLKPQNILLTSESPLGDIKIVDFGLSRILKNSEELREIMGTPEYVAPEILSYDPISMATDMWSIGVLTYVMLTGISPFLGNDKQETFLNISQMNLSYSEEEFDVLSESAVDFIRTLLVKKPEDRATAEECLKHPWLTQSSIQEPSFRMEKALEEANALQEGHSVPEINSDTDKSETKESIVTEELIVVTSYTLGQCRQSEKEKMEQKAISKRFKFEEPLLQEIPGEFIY

[10] = target: T4, Serine/threonine-protein kinase 17A (Homo sapiens); conditions: at 10 µM
[11] = target: T5, Dual specificity tyrosine-phosphorylation-regulated kinase 2 (Homo sapiens) (UniProt Q92630); conditions: at 1 µM
T5 sequence (whole entry): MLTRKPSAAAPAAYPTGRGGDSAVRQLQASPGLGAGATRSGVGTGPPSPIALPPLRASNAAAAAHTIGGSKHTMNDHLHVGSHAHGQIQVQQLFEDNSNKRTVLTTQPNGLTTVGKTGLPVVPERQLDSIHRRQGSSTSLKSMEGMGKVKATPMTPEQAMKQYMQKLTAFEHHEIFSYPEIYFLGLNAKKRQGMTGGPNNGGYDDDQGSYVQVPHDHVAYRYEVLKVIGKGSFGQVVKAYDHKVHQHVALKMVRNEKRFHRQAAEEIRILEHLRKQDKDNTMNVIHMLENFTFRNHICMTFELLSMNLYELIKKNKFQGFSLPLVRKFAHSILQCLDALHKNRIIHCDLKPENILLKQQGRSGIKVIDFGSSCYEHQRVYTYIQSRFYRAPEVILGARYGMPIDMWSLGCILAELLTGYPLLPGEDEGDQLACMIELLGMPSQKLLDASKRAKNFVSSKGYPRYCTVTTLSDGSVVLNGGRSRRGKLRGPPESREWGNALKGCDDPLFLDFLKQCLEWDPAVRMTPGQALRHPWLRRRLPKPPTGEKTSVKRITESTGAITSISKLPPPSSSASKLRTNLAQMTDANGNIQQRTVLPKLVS

[12] = target: T5, Dual specificity tyrosine-phosphorylation-regulated kinase 2 (Homo sapiens); conditions: at 10 µM
[13] = target: T6, Ephrin type-A receptor 1 (Homo sapiens) (UniProt P21709); conditions: at 1 µM
T6 sequence (whole entry): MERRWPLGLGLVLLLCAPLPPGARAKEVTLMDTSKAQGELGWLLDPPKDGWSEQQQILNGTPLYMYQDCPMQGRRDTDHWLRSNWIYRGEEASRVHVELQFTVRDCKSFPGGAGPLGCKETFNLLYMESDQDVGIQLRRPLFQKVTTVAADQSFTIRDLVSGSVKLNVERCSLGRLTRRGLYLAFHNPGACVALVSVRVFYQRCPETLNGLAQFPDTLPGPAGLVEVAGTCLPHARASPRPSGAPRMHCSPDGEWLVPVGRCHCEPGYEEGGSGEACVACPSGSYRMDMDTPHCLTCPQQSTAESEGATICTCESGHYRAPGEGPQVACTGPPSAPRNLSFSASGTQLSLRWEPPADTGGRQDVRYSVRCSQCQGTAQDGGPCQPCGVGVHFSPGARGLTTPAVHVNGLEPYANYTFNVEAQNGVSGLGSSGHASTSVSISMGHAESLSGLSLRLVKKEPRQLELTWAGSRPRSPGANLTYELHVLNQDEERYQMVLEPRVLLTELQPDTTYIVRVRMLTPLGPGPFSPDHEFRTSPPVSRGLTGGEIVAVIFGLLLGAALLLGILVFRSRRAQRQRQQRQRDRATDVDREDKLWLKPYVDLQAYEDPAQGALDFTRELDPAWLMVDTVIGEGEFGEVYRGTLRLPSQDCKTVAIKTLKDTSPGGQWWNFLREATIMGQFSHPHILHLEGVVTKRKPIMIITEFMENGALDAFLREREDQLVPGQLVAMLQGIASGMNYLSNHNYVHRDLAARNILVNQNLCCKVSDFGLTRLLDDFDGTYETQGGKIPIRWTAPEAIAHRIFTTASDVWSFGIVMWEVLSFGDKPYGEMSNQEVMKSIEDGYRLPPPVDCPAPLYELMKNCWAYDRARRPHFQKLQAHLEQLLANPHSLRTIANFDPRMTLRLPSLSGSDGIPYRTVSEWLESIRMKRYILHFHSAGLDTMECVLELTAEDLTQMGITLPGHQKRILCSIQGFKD

[14] = target: T6, Ephrin type-A receptor 1 (Homo sapiens); conditions: at 10 µM
[15] = target: T2, Discoidin domain-containing receptor 2 (Homo sapiens); conditions: at 1 µM
[16] = target: Ephrin type-A receptor 2 (Homo sapiens) (UniProt P29317); conditions: at 1 µM
[17] = target: Ephrin type-A receptor 2 (Homo sapiens) (UniProt P29317); conditions: at 10 µM
[18] = target: T7, Ephrin type-A receptor 3 (Homo sapiens) (UniProt P29320); conditions: at 1 µM
T7 sequence (whole entry): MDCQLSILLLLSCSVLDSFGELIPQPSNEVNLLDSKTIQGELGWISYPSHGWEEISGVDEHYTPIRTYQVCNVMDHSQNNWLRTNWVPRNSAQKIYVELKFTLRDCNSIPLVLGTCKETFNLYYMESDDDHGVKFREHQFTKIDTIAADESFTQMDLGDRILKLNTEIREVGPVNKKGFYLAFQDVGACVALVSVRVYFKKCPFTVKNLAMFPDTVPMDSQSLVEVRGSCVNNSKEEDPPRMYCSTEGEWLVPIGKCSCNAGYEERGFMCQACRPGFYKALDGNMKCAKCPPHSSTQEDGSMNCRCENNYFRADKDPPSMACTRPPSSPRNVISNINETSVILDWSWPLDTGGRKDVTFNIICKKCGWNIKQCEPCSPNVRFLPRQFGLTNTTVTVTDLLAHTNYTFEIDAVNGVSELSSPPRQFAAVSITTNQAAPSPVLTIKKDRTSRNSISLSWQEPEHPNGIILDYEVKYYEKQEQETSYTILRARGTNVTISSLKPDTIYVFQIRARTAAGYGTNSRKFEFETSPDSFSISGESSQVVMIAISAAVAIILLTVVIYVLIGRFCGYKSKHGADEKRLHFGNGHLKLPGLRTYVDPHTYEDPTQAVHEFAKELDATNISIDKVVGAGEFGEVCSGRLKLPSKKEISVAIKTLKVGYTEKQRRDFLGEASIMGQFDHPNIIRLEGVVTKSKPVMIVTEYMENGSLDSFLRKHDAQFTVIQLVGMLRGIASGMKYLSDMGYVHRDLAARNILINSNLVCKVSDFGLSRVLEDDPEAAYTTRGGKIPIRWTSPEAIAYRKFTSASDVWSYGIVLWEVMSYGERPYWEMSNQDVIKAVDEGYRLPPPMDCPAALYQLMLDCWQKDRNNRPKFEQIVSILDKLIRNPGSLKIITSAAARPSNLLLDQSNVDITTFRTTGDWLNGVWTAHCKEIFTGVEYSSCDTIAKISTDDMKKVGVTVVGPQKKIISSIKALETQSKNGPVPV

Sequence of Death-associated protein kinase 2 (Homo sapiens) (Q9UIK4 whole entry, looked up): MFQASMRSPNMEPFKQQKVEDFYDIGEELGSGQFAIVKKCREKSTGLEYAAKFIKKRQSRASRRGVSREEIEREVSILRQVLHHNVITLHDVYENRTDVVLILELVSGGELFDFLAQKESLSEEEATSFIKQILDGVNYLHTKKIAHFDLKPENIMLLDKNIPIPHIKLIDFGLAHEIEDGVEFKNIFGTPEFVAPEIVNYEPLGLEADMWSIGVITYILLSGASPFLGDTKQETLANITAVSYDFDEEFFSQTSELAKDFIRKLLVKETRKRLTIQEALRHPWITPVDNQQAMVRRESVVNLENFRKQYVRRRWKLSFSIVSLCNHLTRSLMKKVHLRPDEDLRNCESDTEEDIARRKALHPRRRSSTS
Sequence of Death-associated protein kinase 1 (Homo sapiens) (P53355 whole entry, looked up): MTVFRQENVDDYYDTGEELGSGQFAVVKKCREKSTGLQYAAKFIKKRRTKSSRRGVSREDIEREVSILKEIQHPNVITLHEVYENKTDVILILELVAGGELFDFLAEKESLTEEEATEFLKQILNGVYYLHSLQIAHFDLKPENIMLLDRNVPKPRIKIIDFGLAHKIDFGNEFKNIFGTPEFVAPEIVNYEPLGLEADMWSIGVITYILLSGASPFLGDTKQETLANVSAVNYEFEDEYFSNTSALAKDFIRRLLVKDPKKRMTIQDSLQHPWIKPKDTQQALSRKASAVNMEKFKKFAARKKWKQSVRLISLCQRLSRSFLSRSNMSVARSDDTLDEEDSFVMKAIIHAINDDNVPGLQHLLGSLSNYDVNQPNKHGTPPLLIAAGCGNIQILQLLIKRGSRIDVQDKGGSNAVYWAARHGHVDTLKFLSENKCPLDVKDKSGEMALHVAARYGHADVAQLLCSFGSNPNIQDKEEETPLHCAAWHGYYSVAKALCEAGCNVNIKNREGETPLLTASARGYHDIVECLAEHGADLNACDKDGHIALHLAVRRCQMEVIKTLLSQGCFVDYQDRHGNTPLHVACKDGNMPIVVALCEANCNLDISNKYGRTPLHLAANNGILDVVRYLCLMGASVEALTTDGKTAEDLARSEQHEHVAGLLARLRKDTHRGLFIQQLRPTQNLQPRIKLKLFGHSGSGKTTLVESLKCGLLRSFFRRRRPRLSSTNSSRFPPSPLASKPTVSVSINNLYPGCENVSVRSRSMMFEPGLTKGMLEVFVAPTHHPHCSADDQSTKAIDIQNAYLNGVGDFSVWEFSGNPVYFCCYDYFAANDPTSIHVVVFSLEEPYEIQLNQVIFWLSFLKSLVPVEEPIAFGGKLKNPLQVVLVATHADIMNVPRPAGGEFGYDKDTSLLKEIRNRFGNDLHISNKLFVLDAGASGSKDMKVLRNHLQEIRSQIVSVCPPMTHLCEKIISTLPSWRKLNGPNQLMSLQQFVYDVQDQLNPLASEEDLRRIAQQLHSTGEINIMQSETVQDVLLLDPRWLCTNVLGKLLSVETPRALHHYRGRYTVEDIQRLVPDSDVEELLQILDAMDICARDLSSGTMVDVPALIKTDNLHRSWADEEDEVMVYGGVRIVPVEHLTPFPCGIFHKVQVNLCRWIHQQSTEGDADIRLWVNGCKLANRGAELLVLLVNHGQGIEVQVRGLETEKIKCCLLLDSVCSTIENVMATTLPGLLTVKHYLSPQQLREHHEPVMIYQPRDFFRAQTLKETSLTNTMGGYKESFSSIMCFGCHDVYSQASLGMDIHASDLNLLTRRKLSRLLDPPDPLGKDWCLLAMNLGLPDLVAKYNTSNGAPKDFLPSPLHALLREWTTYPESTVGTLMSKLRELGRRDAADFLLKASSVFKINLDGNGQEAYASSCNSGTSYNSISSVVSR
Sequence of Ephrin type-A receptor 2 (Homo sapiens) (P29317 whole entry): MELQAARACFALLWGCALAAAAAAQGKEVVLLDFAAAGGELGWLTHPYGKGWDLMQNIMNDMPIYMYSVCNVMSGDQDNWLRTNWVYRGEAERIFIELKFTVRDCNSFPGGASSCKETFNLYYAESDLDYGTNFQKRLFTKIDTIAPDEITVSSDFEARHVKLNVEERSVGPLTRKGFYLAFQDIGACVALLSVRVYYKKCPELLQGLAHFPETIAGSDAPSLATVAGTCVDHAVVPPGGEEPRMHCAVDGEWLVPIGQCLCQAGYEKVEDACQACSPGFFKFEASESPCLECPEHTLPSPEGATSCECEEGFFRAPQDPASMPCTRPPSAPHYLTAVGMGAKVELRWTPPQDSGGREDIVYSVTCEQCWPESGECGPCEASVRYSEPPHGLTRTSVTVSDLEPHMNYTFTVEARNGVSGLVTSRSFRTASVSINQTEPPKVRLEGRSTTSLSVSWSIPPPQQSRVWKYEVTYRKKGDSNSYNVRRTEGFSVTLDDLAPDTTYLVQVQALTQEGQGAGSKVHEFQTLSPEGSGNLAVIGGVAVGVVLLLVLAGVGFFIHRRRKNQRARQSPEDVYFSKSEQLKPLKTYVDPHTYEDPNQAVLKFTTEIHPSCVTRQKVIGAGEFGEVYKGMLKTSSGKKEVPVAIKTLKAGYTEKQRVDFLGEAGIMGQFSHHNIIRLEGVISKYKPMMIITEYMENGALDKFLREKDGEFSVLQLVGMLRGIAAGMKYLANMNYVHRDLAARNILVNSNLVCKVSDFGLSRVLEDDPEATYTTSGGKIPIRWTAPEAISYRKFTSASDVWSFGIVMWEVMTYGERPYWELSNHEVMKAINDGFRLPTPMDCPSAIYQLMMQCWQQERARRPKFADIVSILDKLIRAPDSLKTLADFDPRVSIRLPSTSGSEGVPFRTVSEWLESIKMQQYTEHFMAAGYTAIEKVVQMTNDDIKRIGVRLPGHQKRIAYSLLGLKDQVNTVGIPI

| SMILES | residual activity [1] [%] | residual activity [2] [%] | residual activity [3] [%] | residual activity [4] [%] | residual activity [5] [%] | residual activity [6] [%] | residual activity [7] [%] | residual activity [8] [%] | residual activity [9] [%] | residual activity [10] [%] | residual activity [11] [%] | residual activity [12] [%] | residual activity [13] [%] | residual activity [14] [%] | residual activity [15] [%] | residual activity [16] [%] | residual activity [17] [%] | residual activity [18] [%] |
| --- | --- | --- | --- | --- | --- | --- | --- | --- | --- | --- | --- | --- | --- | --- | --- | --- | --- | --- |
| COc1cc2ncnc(Nc3ccc(NC(=O)c4ccccc4)cc3)c2cc1OC | 83 | 98 | 106 | 99 | 104 | 89 | 110 | 145 | 75 | 78 | 98 | 98 | 107 | 106 | – | – | – | – |
| c1ccc(-c2n[nH]c3c2oc2ccccc23)cc1 | 98 | – | – | 82 | 74 | – | 146 | 121 | 43 | 5 | 83 | 71 | 98 | 99 | – | – | – | – |
| Oc1ccc(Nc2nc(-c3ccc(Cl)cc3)cs2)cc1 | 107 | 101 | 107 | 123 | 179 | 104 | 100 | 98 | 119 | 96 | 104 | 93 | 95 | 63 | 97 | 88 | 113 | 107 |
